Data published in PubChem BioAssay (NCATS).
“And” between values parts separate entries of the source, which are not always exact repeats. Equal values may be shown once. Records with an inconclusive call do not appear. The source made the active and inactive calls. Unless noted, the call rests on the fitted dose curve; in most records, active means well fitted curve in the direction sought with a large enough effect; inconclusive means small, poorly fitted or top-dose-only effect, or another doubt; inactive means no such curve, though single readings can be large; an effect the other way counts as inactive or inconclusive.

Assays:
[1] = Cell Viability - BJ (AID 421; calls by dose curve;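 further: potency means the concentration at half of the fitted maximal effect; cells exposed to compound for 40 hours at 37 °C before readout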); conditions: BJ fibroblast viability, qHTS
Method in brief: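 Cytotoxicity in human BJ foreskin fibroblasts is scored as loss of cellular ATP after a 40-hour exposure, measured by luciferase luminescence. Controls are DMSO and 100 uM tamoxifen.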

[2] = Cell Viability - HepG2 (AID 433; calls by dose curve;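 further: potency means the concentration at half of the fitted maximal effect; cells exposed to compound for 40 hours; potency for ATP loss meaning cytotoxicity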); conditions: qHTS
Method in brief: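 In this qHTS format, a 40 h, 37 °C compound incubation of HepG2 cells in complete medium precedes a 20 min CellTiter-Glo step at room temperature. Tamoxifen and doxorubicin serve as positive controls; Hill-equation fits yield AC50.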

[3] = Cell Viability - HUV-EC-C (AID 542); conditions: HUV-EC-C endothelial cell viability, qHTS; series mostly up to 92.2 µM;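 further: cells exposed to compound for 40 hours; nearly all actives have a fitted effect of over 35% in size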; further: potency means the concentration at half of the fitted maximal effect; on activity change, negative = cytotoxicity: on the % scale 0 is the no-effect control and ±100 the full control effect
Method in brief: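 CellTiter-Glo luminescence measured ATP loss in HUV-EC-C cells (1000/well) after 40 hr compound exposure at 37 °C, in complete culture medium. Concentration-response data were Hill-fitted to give AC50.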

[4] = Cell Viability - Mesenchymal (AID 546); conditions: mesenchymal cells viability, qHTS; activity change, negative = cytotoxicity: at 91.7 µM (top of the series);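 further: cells exposed to compound for 40 hours before reading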
Method in brief: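 CellTiter-Glo luminescence (intracellular ATP, 20 min room temperature) after 40 hr compound exposure at 37 °C of 1000 glomerulus-derived human kidney mesenchymal cells/well; AC50 values obtained by fitting qHTS concentration-response data to the Hill equation.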

[5] = Cellular Toxicity (caspase-3) Jurkat (AID 655); conditions: Jurkat caspase-3 activation, luminescence; caspase-3 activation: at 92.2 µM (top of the series), DMSO = 0%, tamoxifen = 100%;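 further: cells exposed to compound for 16 h at 37 °C before reading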; further: potency means the concentration at half of the fitted maximal effect
Method in brief: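 qHTS in human Jurkat T-cell leukemia line: 16 hr compound treatment at 37 °C, caspase-3/7 activity measured by Caspase-Glo luminescence. AC50 derived from Hill equation.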

[6] = Cellular Toxicity (caspase-3) NIH 3T3 (AID 666); conditions: NIH 3T3 caspase-3 activation, apoptosis/toxicity, 0% DMSO, 100% is 100 µM tamoxifen; series mostly up to 92.2 µM;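 further: caspase signal read after 16 h compound exposure; 0% = DMSO basal and 100% = 100 µM tamoxifen stimulation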
Method in brief: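 Caspase-Glo 3/7 luminescence reported caspase activation in 1000 NIH 3T3 cells/well after 16 h compound exposure at 37 C. DMSO set basal and 100 uM tamoxifen set 100% stimulation; concentration-response modeled with the Hill equation for AC50.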

[7] = Cell Viability - LYMP1-002 - Assay at 16 hr (AID 948); conditions: LYMP1-002 lymphoblastoid cell viability; series mostly up to 92.2 µM; further: potency means the concentration at half of the fitted maximal effect;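 on activity change, negative = cytotoxicity: 0% = DMSO alone and full effect = 92 µM tetraoctylammonium bromide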
Method in brief: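 In this qHTS, lymphoblastoid LYMP1-002 cells (human) receive compounds for 16 hr at 37 C. Viability is taken from CellTiter-Glo ATP luminescence, and AC50 derives from standard Hill fits.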

[8] = MultiTox-Fluor Cytotoxicity Assay - LYMP1-002 - Live Cells (AID 955); conditions: LYMP1-002 lymphoblastoid live-cell protease fluorescence viability; series mostly up to 46.1 µM;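 further: cells exposed to compound for 16 hours; on the % scale 0 is the no-effect control and ±100 the full control effect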
Method in brief: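 After 16 h compound exposure at 37 C, live LYMP1-002 lymphoblastoid cells (2500/well) were quantified by cleavage of cell-permeant GF-AFC substrate, read at 405/510 nm after 60 min. Concentration-response fitted with Hill equation for AC50.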

[9] = Cell Viability - LYMP2-011 (AID 969); conditions: LYMP2-011 lymphoblastoid cells viability; series mostly up to 92.2 µM; further: nearly all actives have a fitted effect of over 60% in size; further: potency means the concentration at half of the fitted maximal effect
Method in brief: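 Cytotoxicity qHTS with ATP content as read-out: lymphoblastoid cells (2500/well) exposed to compound for 24 h at 37 C, then luciferase luminescence measured. Concentration-response data fitted with the standard Hill equation to give AC50.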

[10] = Cell Viability - LYMP2-013 (AID 970); conditions: LYMP2-013 lymphoblastoid cells viability; series mostly up to 92.2 µM; further: nearly all actives have a fitted effect of over 55% in size; further: potency means the concentration at half of the fitted maximal effect
Method in brief: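 qHTS cytotoxicity: ATP-dependent luminescence (CellTiter-Glo, 30 min room temperature) read after 24 h compound exposure at 37 C of 2500 LYMP2-013 lymphoblastoid cells per well. Concentration-response fitted with Hill equation to give AC50.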

[11] = Cell Viability - LYMP2-023 (AID 975); conditions: LYMP2-023 lymphoblastoid cell viability; series mostly up to 92.2 µM; further: nearly all actives have a fitted effect of over 55% in size; further: potency means the concentration at half of the fitted maximal effect;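 on activity change, negative = cytotoxicity: cellular ATP measured by luciferase luminescence as viability proxy; plate controls were DMSO only for no effect and 92 µM tetraoctylammonium bromide control for full effect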
Method in brief: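 Intracellular ATP, read by CellTiter-Glo luminescence, reports viability after 24 hr compound exposure at 37 C. 2500 lymphoblastoid cells/well (LYMP2-023) seeded 5 hr beforehand; Hill fits give AC50; positive control tetraoctylammonium bromide.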

[12] = Cell Viability - LYMP2-025 (AID 976); conditions: LYMP2-025 lymphoblastoid cell viability; series mostly up to 92.2 µM;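 further: plate controls were DMSO only for no effect and tetraoctylammonium bromide control for full effect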
Method in brief: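 Cytotoxicity read as loss of intracellular ATP (luciferase luminescence) after 24 h compound treatment at 37 C. Uses LYMP2-025 lymphoblastoid cells in 1536-well format; Hill-equation modelling gives AC50; tetraoctylammonium bromide as positive control.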

[13] = Cell Viability - LYMP2-007 (AID 979); conditions: LYMP2-007 lymphoblastoid cell viability; series mostly up to 92.2 µM;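 further: cells exposed to compound for 24 h before reading; nearly all actives have a fitted effect of over 60% in size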; further: potency means the concentration at half of the fitted maximal effect;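 on activity change, negative = cytotoxicity: 0% = DMSO only and the negative end = 92 µM tetraoctylammonium bromide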
Method in brief: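 AC50 values come from Hill-equation fits of luminescent intracellular ATP (CellTiter-Glo, 30 min, room temperature) following 24 h compound exposure at 37 C. Cells: LYMP2-007 lymphoblastoid line, 2500 per well, in complete culture medium.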

[14] = Cell Viability - LYMP2-008 (AID 980); conditions: LYMP2-008 lymphoblastoid cell viability, qHTS; series mostly up to 92.2 µM; further: nearly all actives have a fitted effect of over 60% in size; further: potency means the concentration at half of the fitted maximal effect; on activity change, negative = cytotoxicity: on the % scale 0 is the no-effect control and ±100 the full control effect
Method in brief: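 Cytotoxicity determined from ATP-dependent luciferase luminescence (CellTiter-Glo) following 24 h compound exposure of human lymphoblastoid LYMP2-008 cells at 37 C. Concentration-response data fitted to the Hill equation to give AC50.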

[15] = Cell Viability - LYMP2-014 (AID 983); conditions: LYMP2-014 lymphoblastoid cells, viability qHTS; series mostly up to 92.2 µM; further: nearly all actives have a fitted effect of over 50% in size; further: potency means the concentration at half of the fitted maximal effect;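 on activity change, negative = cytotoxicity: plate controls were DMSO only for no effect and 92 µM tetraoctylammonium bromide for full effect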
Method in brief: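 Intracellular ATP loss, read by luciferase luminescence, measures acute cytotoxicity after 24 h compound exposure of lymphoblastoid LYMP2-014 cells (2500/well, 37 C). Concentration-response data fitted to the Hill equation for AC50.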

[16] = Cell Viability - LYMP2-016 (AID 984); conditions: LYMP2-016 lymphoblastoid cell viability, qHTS; series mostly up to 92.2 µM; further: on the % scale 0 is the no-effect control and ±100 the full control effect; nearly all actives have a fitted effect of over 55% in size
Method in brief: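 Concentration-dependent ATP depletion measured in LYMP2-016 lymphoblastoid cells, 24 h, 37 C; luciferase-based luminescent detection; Hill-equation AC50.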

[17] = Cell Viability - LYMP2-018 (AID 985); conditions: LYMP2-018 lymphoblastoid cells, viability (qHTS); series mostly up to 92.2 µM; further: nearly all actives have a fitted effect of over 50% in size; further: potency means the concentration at half of the fitted maximal effect;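 on activity change, negative = cytotoxicity: plate controls were DMSO only for no effect and tetraoctylammonium bromide at 92 µM for full effect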
Method in brief: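 Viability read as CellTiter-Glo luminescence (cellular ATP) after 24 hr compound exposure at 37 C of 2500 LYMP2-018 lymphoblastoid cells/well, pre-plated 5 hr. Hill-equation modelling gave AC50.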

[18] = Cell Viability - LYMP2-026 (AID 989); conditions: LYMP2-026 lymphoblastoid cell viability, qHTS; series mostly up to 92.2 µM; further: on the % scale 0 is the no-effect control and ±100 the full control effect; nearly all actives have a fitted effect of over 50% in size
Method in brief: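 Cytotoxicity read as ATP-dependent luminescence (CellTiter-Glo, 30 min room temperature) after 24 h compound treatment at 37 C. LYMP2-026 lymphoblastoid line seeded at 2500 cells/well; AC50 derived by standard Hill equation.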

[19] = Cell Viability - LYMP1-002 - Assay at 40 hr (AID 994); conditions: LYMP1-002 lymphoblastoid cell viability; series mostly up to 92.2 µM; further: nearly all actives have a fitted effect of over 60% in size; further: potency means the concentration at half of the fitted maximal effect
Method in brief: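 Cytotoxicity was read as loss of cellular ATP (CellTiter-Glo luminescence) after 40 hr compound exposure at 37 C of 2500 LYMP1-002 lymphoblastoid cells per well. Concentration-response data were fitted with the standard Hill equation to give AC50.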

[20] = qHTS assay for cell viability of HEK293 cells (AID 743288); conditions: ATP luminescence (CellTiter-Glo), 18 h; max response: stronger effect = lower value; further: nearly all actives have a fitted effect of over 50% in size; further: potency means the concentration at half of the fitted maximal effect; on max response: on the % scale 0 is the no-effect control and ±100 the full control effect
Method in brief: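 HEK293, 18 h, 37 C, ATP luminescence. Cells at 2,000/well were allowed at least 5 h to settle before dosing; CellTiter-Glo developed 30 min at RT.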

c1ccc2ncccc2c1
inactive: Potency [1] > 92 µM | Potency [2] > 92 µM | Potency [3] | Potency [4] | Potency [5] | outcome [6] | Potency [7] | outcome [8] | Potency [9] | Potency [10] | Potency [11] | Potency [12] | Potency [13] | Potency [14] | Potency [15] | Potency [16] | Potency [17] | Potency [18] | Potency [19] | max response [20] -7.69%

CC(=O)OCc1ccc2c(c1)OCO2
inactive: Potency [1] > 92 µM | Potency [2] > 92 µM | Potency [3] | Potency [4] | Potency [5] | outcome [6] | Potency [7] | outcome [8] | Potency [9] | Potency [10] | Potency [11] | Potency [12] | Potency [13] | Potency [14] | Potency [15] | Potency [16] | Potency [17] | Potency [18] | Potency [19] | max response [20] -6.03%

Nc1cc([N+](=O)[O-])ccc1O
inactive: Potency [1] > 92 µM | Potency [2] > 92 µM | Potency [3] | Potency [4] | Potency [5] | outcome [6] | Potency [7] | outcome [8] | Potency [9] | Potency [10] | Potency [11] | Potency [12] | Potency [13] | Potency [14] | Potency [15] | Potency [16] | Potency [17] | Potency [18] | Potency [19] | max response [20] 11.2% and -4.43%

CC(C)S
inactive: Potency [1] > 92 µM | Potency [2] > 92 µM | Potency [3] | Potency [4] | Potency [5] | outcome [6] | Potency [7] | outcome [8] | Potency [9] | Potency [10] | Potency [11] | Potency [12] | Potency [13] | Potency [14] | Potency [15] | Potency [16] | Potency [17] | Potency [18] | Potency [19] | max response [20] -8.12%

C[C@@H]1CC2(OC(O)[C@]3(C)O[C@H]23)O[C@H]2C[C@@]3(C)[C@@H]4CC[C@H]5C(C)(C)C(O[C@@H]6OC[C@@H](O)[C@H](O)[C@H]6O)CC[C@@]56C[C@@]46CC[C@]3(C)[C@@H]12 (some centres undefined)
inactive: Potency [1] > 92 µM | Potency [3] | outcome [8] | Potency [9] | Potency [10] | Potency [11] | Potency [12] | Potency [13]
active: Potency [20] 44.7 µM

CCN(CC)c1ccc2c(C)cc(=O)oc2c1
inactive: Potency [1] > 92 µM | Potency [2] > 92 µM | Potency [3] | Potency [4] | Potency [5] | outcome [6] | Potency [7] | Potency [9] | Potency [10] | Potency [11] | Potency [12] | Potency [13] | Potency [14] | Potency [15] | Potency [16] | Potency [17] | Potency [18] | Potency [19] | max response [20] -1.15%

C=C1CC[C@H](O)C/C1=C/C=C1\CCC[C@]2(C)[C@@H]([C@H](C)CCCC(C)C)CC[C@@H]12
active: Potency [1] 61.2 µM | Potency [3] 39.8 µM | activity change, negative = cytotoxicity [4] -102% | Potency [5] 31.6 µM | Potency [7] 50.1 µM | Potency [9] 50.1 µM | Potency [10] 50.1 µM | Potency [11] 50.1 µM | Potency [13] 50.1 µM | Potency [14] 50.1 µM | Potency [15] 50.1 µM | Potency [17] 39.8 µM | Potency [19] 50.1 µM | Potency [20] 44.7 µM
inactive: Potency [2] > 92 µM | outcome [6]
